Screens: PubChem, National Center for Advancing Translational Sciences (NCATS)
A selection: hits, their analogues and other compounds. The true share with any hit is near 9.4%.
IMPase inh = IMPase inhibition in cells; P97697; CHO-M1 cells, IP1 accumulation, HTRF TR-FRET ratio; 120,000 tested, under 10 active; inhibition (IP1 accumulation), % at 46.1 µM; active = well fitted curve in the direction sought with a large enough effect in the signal ratio, not every such curve was filed as active; inconclusive = small, poorly fitted or top-dose-only effect, or a change in a side signal; inactive = no such curve, though single readings can be large or run the other way; the % refers to the signal ratio;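 also: cells stimulated with carbachol in lithium chloride buffer; higher means more IMPase inhibition seen as more IP1 and lower FRET ratio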
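Elevated IP1 in lysates lowers TR-FRET signal (665/620 ratio and 620 channel reported). Cells were CHO-M1, given carbachol (50 uM as added) plus 50mM LiCl, pH 7.4, 30 min, 37C; compounds titrated up to 46 uM; AC50 by Hill equation.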
HTT ATP protect = Huntington cell model cytoprotection by ATP luminescence | PC12 HTT-Q103 induced, cytoprotection, ATP luminescence, 40 h | Potency, µM (doses to about 56.4 µM), actives largely listed as activators | 230,000 tested, 0.14% active | AID 1471; also: nearly all actives have a fitted effect of over 45% in size
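Cells were plated at 1500 per well in phenol red-free DMEM with 5% equine and 5% calf serum. Tebufenozide (100 nM final) and compounds were added, then ATPlite reagent, and luminescence was read.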
HttQ103 aggreg = inhibitors of mutant huntingtin aggregate formation in PC12 cells | PC12 HttQ103-GFP aggregates, Acumen cytometry, 40 h | Potency, µM (titrated, usually from 46.1 µM), actives largely listed as inhibitors | 220,000 tested, 1.1% active; also: nearly all actives have a fitted effect of over 60% in size
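Multiplexed with ATP-based cell death, this channel scores GFP aggregates in PC12 cells expressing inducible HTTex1-Q103-GFP. Induction used 100 nM tebufenozide; compounds were tested in concentration series.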
ALDH1A1 block = ALDH1A1 (human) enzyme inhibition. P00352. Purified ALDH1A1, NADH fluorescence, propionaldehyde substrate. Potency, µM (series often up to 75.3 µM), hits mostly inhibitors. 220,000 tested, 7.3% active. AID 1030; active = well fitted inhibition curve with a large enough effect, not every such curve was filed as active; inconclusive = small, poorly fitted or top-dose-only effect, or another doubt; inactive = no such curve, though single readings can be large or run the other way
Target sequence (P00352 whole entry, looked up): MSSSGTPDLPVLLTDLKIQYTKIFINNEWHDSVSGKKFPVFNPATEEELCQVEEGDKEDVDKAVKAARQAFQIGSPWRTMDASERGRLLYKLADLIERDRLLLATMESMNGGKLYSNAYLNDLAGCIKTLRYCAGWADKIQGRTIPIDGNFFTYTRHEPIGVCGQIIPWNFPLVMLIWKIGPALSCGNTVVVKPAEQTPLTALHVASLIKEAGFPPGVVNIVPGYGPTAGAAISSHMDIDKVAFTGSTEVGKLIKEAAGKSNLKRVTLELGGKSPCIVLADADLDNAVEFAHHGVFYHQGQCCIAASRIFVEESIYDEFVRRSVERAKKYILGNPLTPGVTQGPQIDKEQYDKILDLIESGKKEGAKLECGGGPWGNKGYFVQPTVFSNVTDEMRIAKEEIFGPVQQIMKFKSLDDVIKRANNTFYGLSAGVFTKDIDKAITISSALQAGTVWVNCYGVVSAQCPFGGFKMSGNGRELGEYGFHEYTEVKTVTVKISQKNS
HPGD block = inhibitors of human 15-hydroxyprostaglandin dehydrogenase (HPGD); P15428; purified HPGD, NADH fluorescence kinetic, PGE2 substrate; Potency, µM, hits mostly inhibitors; 150,000 tested, 4.3% active; active = well fitted inhibition curve with a large enough effect, not every such curve was filed as active; inconclusive = small, poorly fitted or top-dose-only effect, or another doubt; inactive = no such curve, though single readings can be large or run the other way
Target sequence (P15428 whole entry, looked up): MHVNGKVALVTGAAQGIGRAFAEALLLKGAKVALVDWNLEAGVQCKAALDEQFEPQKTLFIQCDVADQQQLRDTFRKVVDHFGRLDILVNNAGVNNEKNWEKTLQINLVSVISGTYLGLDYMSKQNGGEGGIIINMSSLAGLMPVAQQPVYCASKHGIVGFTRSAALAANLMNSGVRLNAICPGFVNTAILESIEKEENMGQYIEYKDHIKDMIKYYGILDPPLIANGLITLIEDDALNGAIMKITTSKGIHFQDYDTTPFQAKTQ
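20 nM HPGD preincubated 15 min at room temperature with compound in 50 mM Tris-HCl pH 8, 0.01% Tween 20. Started with 1 mM NAD+ and 30 uM prostaglandin E2; NADH fluorescence (360/450 nm) read 5 times over 30-s intervals, last minus first.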
IMPase Li inh = membrane-permeable IMPase blocker, potentiated with lithium | CHO-M1 cells, IP1 TR-FRET (IP-One), carbachol + lithium | Potency, µM (top dose mostly 59.4 µM), most hits filed as inhibitors | 210,000 tested, 0.35% active | AID 1457;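 also: IP1 builds up when IMPase is blocked and the TR-FRET signal falls; nearly all actives have a fitted effect of over 50% in size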
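Concentration–response in CHO-M1 cells, lithium-potentiated; 30 min at 37C. IP1 detected by competitive TR-FRET after 10 min lysis at RT. Hill-fitted AC50.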
Of the large screens only hits and unclear results are named; the others gave an inactive call. Unless noted, calls follow the shape of the dose curve; as a rule, active = well fitted curve in the direction sought with a large enough effect; inconclusive = small, poorly fitted or top-dose-only effect, or another doubt; inactive = no such curve, though single readings can be large; an effect the other way counts as inactive or inconclusive.

O=C(NCc1cccs1)Nc1cccs1	HttQ103 aggreg inconclusive, ALDH1A1 block 17.8µM, HPGD block inconclusive
COC(=O)CNC(c1ccccc1)c1cc(Br)ccc1NC(=O)c1ccccc1 (configuration not stated)	none (no result: HTT ATP protect, HttQ103 aggreg, ALDH1A1 block, HPGD block, IMPase Li inh)
CC(C)CC(=O)N1CCN(S(=O)(=O)c2ccc(Cl)cc2)CC1	none (no result: IMPase inh, HPGD block)
COc1ccc(N2CCN(C(CNS(=O)(=O)c3cccs3)c3cccnc3)CC2)cc1 (configuration not stated)	none
CN1CCN(C(=S)c2ccc(N(C)C)cc2)CC1	ALDH1A1 block 28µM, HPGD block 16µM
COc1cc(C(=O)Nc2sc3c(c2C(N)=O)CCC(C)C3)cc(OC)c1OC (configuration not stated)	none (no result: HTT ATP protect, HttQ103 aggreg, ALDH1A1 block, HPGD block, IMPase Li inh)
COCCNC(=S)NN=C1CCCCC1	ALDH1A1 block inconclusive (no result: IMPase inh, HPGD block)
O=C(O)Cc1c[nH]c2ccc(O)cc12	ALDH1A1 block inconclusive, HPGD block 22µM (no result: HttQ103 aggreg)
O=C(CSc1nnnn1C1CCCCC1)Nc1ccc(F)cc1	ALDH1A1 block inconclusive (no result: IMPase inh, HPGD block)
Cc1csc2nc(CNC(=O)C3CCCCC3)cn12	HPGD block 15.8µM
COc1cc(C(=O)NC(=S)Nc2cccc(-c3cc4ccccc4oc3=O)c2)cc(OC)c1OC	ALDH1A1 block 14µM
O=C(c1cccc(F)c1)N1CCc2ccccc2C1	ALDH1A1 block 14µM, HPGD block 5µM
CCCCc1nc2c(c3c1C[C@H](C)OC3)CN(C(=O)c1ccco1)CC2	none (no result: IMPase inh, HttQ103 aggreg)
COc1ccc(S(=O)(=O)N(CC(=O)Nc2cc(C)cc(C)c2)c2ccc(Cl)cc2)cc1	none (no result: HTT ATP protect, HttQ103 aggreg, ALDH1A1 block, HPGD block, IMPase Li inh)
O=C(c1cccc(-c2ccc(O)cc2)c1)N1CCOCC1	HPGD block 16µM
Cc1nn(-c2ccccc2)c(C)c1C(=O)OCC(N)=O	none (no result: IMPase inh, HPGD block)
CCN(CC)CCn1nc2c3c(cccc3c1=O)-c1ccccc1-2	HttQ103 aggreg 0.63µM (no result: IMPase inh, HPGD block)
C=CCn1c(CSc2nc3ccccc3s2)n[nH]c1=S	ALDH1A1 block 11µM, HPGD block 18µM
COc1ccc(CNC(=O)c2ccc(C(C)(C)C)cc2)cc1	none (no result: IMPase inh, HPGD block)
CCCCC/C=C\C/C=C\CCCCCCCC(=O)NCCCC(=O)O	none (no result: IMPase inh, HttQ103 aggreg)
CC1=CC(C)(C)N(C(=O)CSc2ncn[nH]2)c2ccccc21	ALDH1A1 block 13µM
O=C1OC(NC(=O)c2ccccc2)C(n2cc(CO)nn2)=C1Cl (configuration not stated)	ALDH1A1 block 13µM, HPGD block 22µM
O=C(CSc1nnnn1C1CCCC1)NCc1ccccc1	ALDH1A1 block inconclusive
COc1ccc(NC(=O)CSc2nnnn2C2CCCC2)cc1	ALDH1A1 block 2.5µM (no result: IMPase inh, HPGD block)
Cc1cccc(Nc2nc(-c3ccc4c(c3)OCCO4)cs2)c1	ALDH1A1 block 20µM
CCCCCCCCCCCCOCCCN	none (no result: IMPase inh, ALDH1A1 block, HPGD block, IMPase Li inh)
COC(=O)c1n[nH]c2ccccc12	none
Cn1c(=O)c2c(nc(-n3ccnc3)n2Cc2ccccc2)n(C)c1=O	ALDH1A1 block 10µM
O=C(N/N=C/c1ccc[nH]1)c1cc(-c2cccs2)nc2ccccc12	ALDH1A1 block 16µM (no result: IMPase inh, HPGD block)
O=C(CCCCCn1c(=O)[nH]c2ccsc2c1=O)N1CCN(C2CCCCC2)CC1	ALDH1A1 block inconclusive
CCN(CC)C(=S)SCC(=O)Nc1ccc(F)cc1	ALDH1A1 block inconclusive, HPGD block 18µM
CCc1ccccc1NC(=O)CSc1nnc([C@@H](N)Cc2ccccc2)o1	ALDH1A1 block inconclusive
O=C(NN=C1CCCCCC1)c1ccc2c(c1)OCO2	ALDH1A1 block inconclusive (no result: IMPase inh, HPGD block)
NC(=[SH+])N=N/C=C1/C=CC=CN1.O=S(=O)(O)O.[Fe]	ALDH1A1 block inconclusive (no result: IMPase inh, HTT ATP protect, HttQ103 aggreg)
Cc1ccc(NC(=O)CN(C)C(=O)Cn2ncc(Cl)c(Cl)c2=O)cc1	HttQ103 aggreg inconclusive, ALDH1A1 block 28µM
COc1ccc(N2C(=O)CC(Sc3ncccc3C(=O)O)C2=O)cc1 (configuration not stated)	ALDH1A1 block inconclusive
CCOC(=O)C1(C)/C(=N/Nc2cccc(Cl)c2)C(=O)C(=O)N1c1ccccc1 (configuration not stated)	ALDH1A1 block inconclusive, HPGD block 32µM
CS(=O)(=O)c1ccc([C@@H](O)[C@@H](COC(=O)CN)NC(=O)C(Cl)Cl)cc1	none (no result: IMPase inh, ALDH1A1 block, HPGD block, IMPase Li inh)
CCOC(=O)c1nn(-c2ccc(C)cc2)cc1C(=O)c1ccccc1	ALDH1A1 block inconclusive
N#Cc1cnn2c(N)c(-c3ccc(Cl)cc3)cnc12	ALDH1A1 block inconclusive, IMPase Li inh 11µM (no result: IMPase inh, HPGD block)
O=C1Nc2ccccc2N(O)N1c1ccc(Cl)cc1	none (no result: IMPase inh, HPGD block)
O=C(Nc1n[nH]c(C2CCCCC2)n1)C1CCCCC1	HttQ103 aggreg 4.47µM
O=S(=O)(Nc1ccc2c(c1)OCCO2)c1cccs1	HPGD block 14µM
CC1=CCC(C(=O)O)C(C(=O)Nc2nc3ccc(S(C)(=O)=O)cc3s2)C1 (configuration not stated)	ALDH1A1 block 0.22µM
N#Cc1cccc(NC(=O)N2CC[C@@]3(CCCNC3)C2)c1	HTT ATP protect inconclusive, ALDH1A1 block inconclusive (no result: IMPase inh, HttQ103 aggreg)
C=CCn1c(C(c2ccccc2)c2ccccc2)n[nH]c1=S	HPGD block 25µM (no result: IMPase inh)
COC(=O)N[C@H](C[N+](=O)[O-])c1cccc(C)c1	none (no result: IMPase inh, HTT ATP protect, HttQ103 aggreg)
C=CC(=O)O	none (no result: IMPase inh, ALDH1A1 block, HPGD block, IMPase Li inh)
CC(C)(C)C1CCc2onc(C(=O)Nc3cccnc3)c2C1 (configuration not stated)	none
COc1ccc(Cc2nnc(NC(=O)c3c(-c4ccccc4)noc3C)s2)cc1OC	ALDH1A1 block 32µM
Cc1noc2ncnc(Sc3ccccc3Cl)c12	HttQ103 aggreg 5µM
